High-throughput results as filed in PubChem.
This excerpt belongs to a sample that is enriched for hits.
ALR H2O2 inh = blocks human ALR sulfhydryl oxidase activity; P55789; purified ALR, DTT oxidation, H2O2 HRP-luminol luminescence; inhibition, % (test concentration not listed); 290,000 compounds, 3.8% hits; AID 485317;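 active means mean replicate inhibition above about 79%, with every replicate also reaching it, limit read from the data; inconclusive means only one of the two criteria met; inactive means mean below limit and not every replicate reaching it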
Target sequence (P55789 whole entry, looked up): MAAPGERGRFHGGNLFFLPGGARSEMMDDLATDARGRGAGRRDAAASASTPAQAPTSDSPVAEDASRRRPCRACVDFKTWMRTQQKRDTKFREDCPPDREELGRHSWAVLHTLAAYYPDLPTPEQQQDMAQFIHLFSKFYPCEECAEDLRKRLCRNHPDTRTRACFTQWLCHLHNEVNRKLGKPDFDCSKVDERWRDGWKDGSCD
HDAC3 inh = inhibitors of human histone deacetylase 3; recombinant HDAC3, fluorogenic peptide/trypsin coupled, fluorescence; AID 2718; inhibition, % at 8.3 µM; 320,000 compounds, 0.15% hits; O15379; in the data active means inhibition above about 26%, passing the limit was not always enough; inconclusive means no clear call, values can overlap the other calls
Target sequence (O15379 whole entry, looked up): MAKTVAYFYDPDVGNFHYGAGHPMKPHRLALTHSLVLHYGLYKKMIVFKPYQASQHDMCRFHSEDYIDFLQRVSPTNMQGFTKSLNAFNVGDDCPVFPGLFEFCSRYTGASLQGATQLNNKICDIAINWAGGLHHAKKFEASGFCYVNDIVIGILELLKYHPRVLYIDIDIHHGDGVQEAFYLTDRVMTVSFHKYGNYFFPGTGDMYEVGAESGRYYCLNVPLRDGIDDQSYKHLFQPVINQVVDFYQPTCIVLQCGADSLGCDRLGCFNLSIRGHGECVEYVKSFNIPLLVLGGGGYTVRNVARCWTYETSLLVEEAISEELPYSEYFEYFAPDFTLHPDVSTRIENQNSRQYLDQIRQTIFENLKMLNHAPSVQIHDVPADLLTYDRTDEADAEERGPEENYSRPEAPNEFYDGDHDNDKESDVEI
NPR2 activator = GC-B (human) receptor activation; P20594; HEK293-GC-B cells, CNP EC30, cGMP TR-FRET; 0% at EC30 CNP, 100% saturating CNP; activation, % at 10 µM; 370,000 compounds, 0.11% hits; AID 1920062;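 active means activation at 10 µM reaching about 35% in either raw or pattern-adjusted values, limit read from the data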
NPR1 activator = GC-A (human) enzyme activation. activation, % at 10 µM. 370,000 compounds, 0.14% hits. HEK293 GC-A cells, cGMP TR-FRET, EC30 ANP; 0% at EC30 ANP, 100% saturating ANP. AID 1671463; in the data active means activation above about 40%
* = called active by the depositor; ? = inconclusive; / = no result shown.

SMILES	ALR H2O2 inh	HDAC3 inh	NPR2 activator	NPR1 activator
N#Cc1ccc(/C=C/C(=O)c2ccco2)cc1	5.1	0.8	-2.3	-3.8
COc1cc(NC(=O)c2ccc3c(SCC(=O)O)c4c(nc3c2)CCCC4)cc(OC)c1OC	97.2*	-1.3	-3.0	-5.4
CN1CCN(CCCNC(=O)c2cn(C)c3ccc(S(=O)(=O)N(C)C)cc3c2=O)CC1	-2.5	7.0	-0.7	2.3
COc1ccc(C2NC(=O)C(C#N)=C(S)N2c2ccc(C)cc2)cc1OC (stereo not given)	35.0	5.4	8.0	14.7
COc1ccc(/C=C/C(=O)c2ccc(O)cc2)cc1CN1CCOCC1	-14.6	4.8	-2.1	-1.6
CCC(C(=O)Nc1cccc(C(=O)O)c1C)c1ccccc1 (stereo not given)	-7.4	-5.7	-0.1	-4.8
CC(C)C[C@H](N)c1nnc(SCC(=O)Nc2ccc(Br)cc2)o1	99.0*	3.6	0.4	1.3
Cc1sc(NC(=O)CSC2=NCCS2)nc1-c1ccccc1	98.7*	1.2	-0.2	-0.8
O=C(CSc1nc2ccccc2s1)Nc1cc(C(=O)O)cc(C(=O)O)c1	99.3*	-1.2	-0.2	-1.0
Cc1ccc(CCNC(=O)CS(=O)Cc2nc(-c3cccs3)oc2C)cc1 (stereo not given)	/	2.5	1.1	0.2
CCOC(=O)N1CCN(CCC(=O)c2ccc(Br)cc2)CC1	21.6	-2.1	-11.4	53.1*
C=C(c1ccc(O)cc1)c1ccc(O)cc1	98.4*	0.9	-0.2	7.7
O=C(COC(=O)c1ccccc1Br)Nc1ccccc1F	0.1	2.2	-3.5	0.5
COC(=O)c1ccc2c(=O)n(CCN3CCOCC3)c(SCC(=O)Nc3ccc(C)cc3)nc2c1	99.0*	/	-2.7	3.5
COc1ccc(-c2cc(=O)c3cc(OC)ccc3o2)cc1	-1.4	-11.0	-4.6	5.0
C=CCN1C(=O)/C(=C2/Sc3ccccc3N2CC)SC1=S	5.0	-0.5	5.4	2.6
COC(=O)C1=CC(=O)C=C(OC)[C@@]12Oc1cc(C)cc(OC)c1C2=O	/	/	33.9	79.0*
CC(=O)N1CCN(C(C)=O)c2ccccc21	/	/	3.4	2.9
CN(CCCS(=O)(=O)[O-])c1ccc(/C=C/c2ccc3ccccc3[n+]2C)cc1	15.7	2.2	-1.6	-5.9
O=C(Nc1ccc2c(c1)nc1n2CCOC1)c1ccco1	/	1.5	0.7	1.1
COc1ccc(COc2cc(-c3cccc(OC)c3)nc3ccc(NC(=O)c4cccnc4)cc23)cc1	-11.4	5.1	57.3*	52.1*
COC(=O)c1ccc(/C=C2\N=C(SC)SC2=O)cc1	98.7*	-6.4	-2.0	12.2
CCCN1C(=O)c2ccc(C(=O)Nc3cc(C)ccc3O)cc2C1=O	-2.3	-0.9	-0.6	6.4
Cc1nn(C(=O)c2nn(C)cc2[N+](=O)[O-])c(C)c1Cl	0.8	5.1	3.2	-1.2
Cc1ccc2nc(C3CCCCC3)c(Cc3cccc(Cl)c3)n2c1	/	/	-0.1	-5.4
SMILES	ALR H2O2 inh	HDAC3 inh	NPR2 activator	NPR1 activator
COC(=O)c1ccc(C)c(NC(=O)CSc2sc3c(O)cc(=O)[nH]c3c2C#N)c1	?	1.6	-5.9	0.7
COC(=O)[C@H](CC(C)C)NS(=O)(=O)N(Cc1ccccc1)[C@@H](CC(C)C)C(=O)OC	0.9	31.3*	-10.1	-5.5
COc1cccc2sc(NN)nc12	98.4*	4.2	3.0	4.4
COc1cc(NCCCCCCCN)c2ncccc2c1	96.3*	6.3	/	/
CCN=C1NC(c2ccc(C(F)(F)F)cc2)C(C(=O)OC)=C(C)N1Cc1ccccc1C(F)(F)F (stereo not given)	/	/	-7.5	-12.1
Cc1nc(-c2cccc(S(=O)(=O)N3CC(C)OC(C)C3)c2)cs1 (stereo not given)	98.5*	-6.5	5.8	-1.7
CC(C)C(NS(=O)(=O)c1cccc2nsnc12)C(=O)N1CCCCC1 (stereo not given)	-0.2	1.0	0.9	5.3
COc1ccc(C(=O)N/N=C(\CCC(=O)O)c2ccc(C(C)(C)C)cc2)cc1OC	17.7	4.5	3.6	-3.8
Oc1ccc(C2=CSC3=NCCN23)cc1O	99.6*	0.1	2.5	3.1
CS(=O)(=O)c1sc(C#N)c2c1C(=O)CC(c1ccccc1)C2 (stereo not given)	/	1.6	48.4*	-3.0
Nc1ncnc2c1ncn2[C@@H]1O[C@H](C(=O)N[C@@H](CO)Cc2ccccc2)[C@@H](O)[C@H]1O	/	/	-1.3	0.8
COc1cc(/C=N/NC(=O)CSc2ccccn2)ccc1O	98.5*	13.1	-0.1	-1.3
C=CCNC(=O)/C(C#N)=C\c1cc(Cl)c(OCC)c(OC)c1	98.2*	-6.8	6.0	12.9
O=c1c2ccccc2ncn1Cc1ccc2c(c1)OCO2	-1.3	2.0	6.5	4.4
COC(=O)[C@H](CC(C)C)N(Cc1ccccc1)S(=O)(=O)N(Cc1ccccc1)[C@@H](CC(C)C)C(=O)OC	-3.7	10.6	-7.7	-3.9
C[C@H]1C(C(=O)N(C)C2CCCCC2)=Cc2c(n(-c3ccc(F)cc3)c(=O)n2CCCOc2ccccc2)C=C1c1ccccc1	/	/	-0.2	-5.5
COc1c(C(CC(C)C)OC(C)=O)ccc2c1C(=O)OCc1cc(C)cc(O)c1O2 (stereo not given)	-56.9	33.9*	-1.1	-0.1
Cn1ccnc1SCC(=O)c1ccc(Cl)cc1	50.6	0.9	0.9	-1.2
CC1=C(C(=O)N2CCN(c3cc(C)ccc3C)CC2)C2(CCCCC2)OC1=O	86.7*	-1.6	0.1	-6.4
CCn1c(SCC(=O)Nc2ccccc2OC)nc(O)cc1=O	97.6*	-2.2	3.1	5.0
CCCCn1c(-c2nn(C)c(C)c2Cl)n[nH]c1=S	47.8	1.4	-3.5	1.0
Cc1cccc(C(=O)Nc2ccc(O)cc2)c1	98.9*	-2.4	2.1	-1.2
C[C@H]1COc2cc(Br)ccc2S(=O)(=O)N1Cc1cn(Cc2ccc(Br)cc2)nn1	/	/	-8.2	-7.5
Cc1ccc2nc(SCC(=O)Nc3ccc4c(c3)OCCO4)nc(=O)n2c1	98.3*	5.5	-0.9	0.9
O=C(CCl)Oc1ccc2occ(C(=O)c3cccs3)c2c1	97.3*	3.6	-0.8	-1.7
SMILES	ALR H2O2 inh	HDAC3 inh	NPR2 activator	NPR1 activator
COc1cccc(Nc2ccc(C(=O)O)cc2N)c1	99.5*	-6.1	-3.8	-4.4
COc1ccc(Nc2c(-c3ccco3)nc3cccc(C)n23)cc1	/	-29.8	-1.9	18.8
O=C(CC1(O)C(=O)N(Cc2ccccc2)c2ccccc21)c1ccncc1 (stereo not given)	-4.5	0.5	-12.3	-2.2
CC(=O)c1ccc(OCCCC(=O)NCCc2ccc(C(F)(F)F)cc2)cc1	-2.2	3.0	2.3	-1.5
O=C(CS(=O)(=O)c1ccccc1)CS(=O)(=O)c1ccccc1	/	/	4.7	2.4
COc1ccc(-c2[nH]c(-c3ccc(Cl)cc3)nc2SCC(=O)Nc2nccs2)cc1	93.6*	5.5	-8.2	-11.0
Cc1ccccc1-c1nc(CS(=O)CC(=O)NC2CC2)c(C)o1 (stereo not given)	98.7*	1.5	5.9	-0.8
CSC1=NSC2=NC(=O)/C(=C\c3coc4ccccc4c3=O)C(=N)N12	97.4*	-1.9	1.1	2.9
